From the supplement of paper PMC6555819

How the values were obtained:
Test in all cases: PBM binding z-score (relative to random genomic background probes); higher = stronger binding; sequences stand for … in GC…GCGATTGACAGCGTAGAATGAAGG
[1] = tested on: FXR:RXRa (NR concentration 270 nM, RXRa partner concentration 90 nM)
How it was run: (§1)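 Binding buffer was PBS pH 7.4 with 2% milk, 0.02% Triton X-100, 1 mM DTT, 0.2 mg/mL BSA and 0.4 mg/ml salmon testes DNA. In it, ligand-free nuclear receptor dimers were incubated 1 h on custom Agilent 4×180K protein-binding microarrays carrying double-stranded probes. Antibodies against each partner (one per run) detected binding, and z-scores were calculated against random background probes after regression normalization of scanned fluorescence.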

[2] = tested on: LXRa:RXRa (NR concentration 270 nM, RXRa partner concentration 90 nM)
How it was run: as §1

[3] = tested on: LXRa homodimer (NR concentration 270 nM)
How it was run: as §1

[4] = tested on: LXRb:RXRa (NR concentration 270 nM, RXRa partner concentration 90 nM)
How it was run: as §1

[5] = tested on: LXRb homodimer (NR concentration 270 nM)
How it was run: as §1

[6] = tested on: PPARa:RXRa (NR concentration 270 nM, RXRa partner concentration 90 nM)
How it was run: as §1

[7] = tested on: PPARg:RXRa (NR concentration 180 nM, RXRa partner concentration 90 nM)
How it was run: as §1

[8] = tested on: PPARg:RXRa 270nM:90nM, anti-RXR (NR concentration 270 nM, RXRa partner concentration 90 nM)
How it was run: as §1

[9] = tested on: PPARg:RXRa 30nM:10nM, anti-RXR (NR concentration 30 nM, RXRa partner concentration 10 nM)
How it was run: as §1

[10] = tested on: PPARg:RXRa 90nM:30nM, anti-RXR (NR concentration 90 nM, RXRa partner concentration 30 nM)
How it was run: as §1

[11] = tested on: PPARg:RXRa DBDmut IVT, anti-RXR (DBD mutation: RXRa K156A/R161A, NR concentration 270 nM, RXRa partner concentration 90 nM)
How it was run: as §1

[12] = tested on: PPARg:RXRa IVT, anti-PPARg (NR concentration 270 nM, RXRa partner concentration 90 nM)
How it was run: as §1

[13] = tested on: PPARg DBDmut:RXRa IVT, anti-PPARg (DBD mutation: PPARg1 K132A/R137A, NR concentration 270 nM, RXRa partner concentration 90 nM)
How it was run: as §1

[14] = tested on: PPARg DBDmut IVT, anti-PPARg (DBD mutation: PPARg1 K132A/R137A, NR concentration 270 nM)
How it was run: as §1

[15] = tested on: PPARg homodimer (NR concentration 180 nM)
How it was run: as §1

[16] = tested on: PXR:RXRa (NR concentration 270 nM, RXRa partner concentration 90 nM)
How it was run: as §1

[17] = tested on: PXR homodimer (NR concentration 270 nM)
How it was run: as §1

[18] = tested on: RARa:RXR (NR concentration 270 nM, RXRa partner concentration 90 nM)
How it was run: as §1

[19] = tested on: RARa homodimer (NR concentration 270 nM)
How it was run: as §1

[20] = tested on: RARb:RXRa (NR concentration 270 nM, RXRa partner concentration 90 nM)
How it was run: as §1

TCTCGGAGGACACGAAAGGTCCGAGCTCGACATC
PBM binding z-score [1]: 0.78
PBM binding z-score [2]: 0.222
PBM binding z-score [3]: -0.359
PBM binding z-score [4]: -0.21
PBM binding z-score [5]: -0.97
PBM binding z-score [6]: 0.254
PBM binding z-score [7]: 0.0516
PBM binding z-score [8]: 0.627
PBM binding z-score [9]: 1.98
PBM binding z-score [10]: 1.28
PBM binding z-score [11]: 1.48
PBM binding z-score [12]: -0.219
PBM binding z-score [13]: -0.586
PBM binding z-score [14]: -0.37
PBM binding z-score [15]: -0.226
PBM binding z-score [16]: 0.0287
PBM binding z-score [17]: -0.785
PBM binding z-score [18]: 0.412
PBM binding z-score [19]: -1.1
PBM binding z-score [20]: 1.47

TCTAGTTGGTCACGCAGGTCACACACGACGGGTA
PBM binding z-score [1]: 1.94
PBM binding z-score [2]: 1.98
PBM binding z-score [3]: 1.08
PBM binding z-score [4]: 2.09
PBM binding z-score [5]: 0.279
PBM binding z-score [6]: 2.87
PBM binding z-score [7]: 2.09
PBM binding z-score [8]: 2.99
PBM binding z-score [9]: 3.37
PBM binding z-score [10]: 2.92
PBM binding z-score [11]: 2.32
PBM binding z-score [12]: 3.48
PBM binding z-score [13]: 0.238
PBM binding z-score [14]: 1.23
PBM binding z-score [15]: 1.91
PBM binding z-score [16]: 2.72
PBM binding z-score [17]: 0.544
PBM binding z-score [18]: 3.15
PBM binding z-score [19]: 1.14
PBM binding z-score [20]: 3.05

ATACCCAGGTGATCGTGAGGTCGTTGATACTAAC
PBM binding z-score [1]: 1.37
PBM binding z-score [2]: 1.07
PBM binding z-score [3]: 0.85
PBM binding z-score [4]: 1.07
PBM binding z-score [5]: -0.141
PBM binding z-score [6]: 1.35
PBM binding z-score [7]: 0.596
PBM binding z-score [8]: 0.875
PBM binding z-score [9]: -0.0532
PBM binding z-score [10]: 0.317
PBM binding z-score [11]: -0.291
PBM binding z-score [12]: 1.1
PBM binding z-score [13]: 0.599
PBM binding z-score [14]: 0.838
PBM binding z-score [15]: 0.843
PBM binding z-score [16]: 2.35
PBM binding z-score [17]: 1.32
PBM binding z-score [18]: 1.95
PBM binding z-score [19]: -0.274
PBM binding z-score [20]: 0.914

GCTAGCAGGCCATTTGGGTCTCTCAATGACGGGC
PBM binding z-score [1]: -0.43
PBM binding z-score [2]: -0.541
PBM binding z-score [3]: -0.417
PBM binding z-score [4]: -0.913
PBM binding z-score [5]: -1.24
PBM binding z-score [6]: -0.217
PBM binding z-score [7]: -0.0162
PBM binding z-score [8]: -0.509
PBM binding z-score [9]: -1.01
PBM binding z-score [10]: -0.9
PBM binding z-score [11]: 0.644
PBM binding z-score [12]: 0.258
PBM binding z-score [13]: -0.858
PBM binding z-score [14]: -1.65
PBM binding z-score [15]: -0.8
PBM binding z-score [16]: -0.469
PBM binding z-score [17]: -0.68
PBM binding z-score [18]: -0.418
PBM binding z-score [19]: -1.34
PBM binding z-score [20]: 0.0129

CCTATTAGTTGACCATCAGGGCAACCGAAGCTCG
PBM binding z-score [1]: 0.442
PBM binding z-score [2]: 0.292
PBM binding z-score [3]: 0.822
PBM binding z-score [4]: 0.105
PBM binding z-score [5]: 0.434
PBM binding z-score [6]: 0.136
PBM binding z-score [7]: 0.185
PBM binding z-score [8]: 0.164
PBM binding z-score [9]: -0.404
PBM binding z-score [10]: 0.121
PBM binding z-score [11]: 0.536
PBM binding z-score [12]: 0.814
PBM binding z-score [13]: 0.556
PBM binding z-score [14]: 0.943
PBM binding z-score [15]: 1.44
PBM binding z-score [16]: 0.0854
PBM binding z-score [17]: 0.589
PBM binding z-score [18]: 0.0403
PBM binding z-score [19]: 1.51
PBM binding z-score [20]: 1.07

TCTTGTAGATCAAGGAGGTTAAGAAAGCCTGAGT
PBM binding z-score [1]: 0.502
PBM binding z-score [2]: 0.513
PBM binding z-score [3]: -0.308
PBM binding z-score [4]: 0.459
PBM binding z-score [5]: -0.443
PBM binding z-score [6]: 1.27
PBM binding z-score [7]: -0.429
PBM binding z-score [8]: 1.44
PBM binding z-score [9]: 2.7
PBM binding z-score [10]: 1.77
PBM binding z-score [11]: 1.66
PBM binding z-score [12]: 0.772
PBM binding z-score [13]: 0.58
PBM binding z-score [14]: 0.0101
PBM binding z-score [15]: 0.474
PBM binding z-score [16]: 0.734
PBM binding z-score [17]: 0.408
PBM binding z-score [18]: 0.789
PBM binding z-score [19]: -0.0638
PBM binding z-score [20]: 0.468
